Test results as given in PubChem BioAssay (Tox21).
Inconclusive results are not listed. The source made the active and inactive calls. Calls come from the whole dose curve; as a rule, active = well fitted cell-killing curve with a large enough effect in the repeat runs; inconclusive = weak or mixed curves, or effect the other way; inactive = flat fitted curve, though single readings scatter.

experiment: qHTS RealTime-Glo MT Cell Viability Assay in HepG2 cells - 40 hour (AID 1224870); conditions: RealTime-Glo luminescence; series mostly up to 76.8 µM; activity change, negative = cytotoxic: at the top concentration; note: nearly all actives have a fitted effect of over 50% in size
Text: National Center for Advancing Translational Sciences [NCATS]
NIH Chemical Genomics Center [NCGC]
U.S. Environmental Protection Agency [EPA]
National Institutes of Environmental Health Sciences [NIEHS]
National Toxicology Program [NTP]
U.S. Food and Drug Administration [FDA]
Measure of cell viability is critical in the cell-base assay. Analysis of cell viability is necessary for the characterization of cell responses to cytotoxic drugs and environmental stress. A RealTime-Glo MT Cell Viability Assay to monitor cell viability in real time of continues cell culture during 40 hours of compound treatment was used to screen Tox21 10K library compounds in HepG2 cells. The RealTime-Glo MT Cell Viability Assay is a nonlytic, homogeneous, bioluminescent method to measure cell viability in real time using a simple, plate-based method. The assay involves adding NanoLuc luciferase and a cell-permeant prosubstrate to cells in culture. Viable cells reduce the proprietary prosubstrate to generate a substrate for NanoLuc luciferase. This substrate diffuses from cells into the surrounding culture medium, where it is rapidly used by the NanoLuc Enzyme to produce a luminescent signal. The signal correlates with the number of viable cells, making the assay well suited for cytotoxicity studies.
Tox21 Assay Protocol Summary:
The mixture of HepG2 cell suspension and reagents were dispensed at 600cells/6 ul/well in 1536-well tissue culture treated black solid bottom plates using a Multidrop dispenser. After the assay plates were incubated at a 37 C/5% CO2 incubator for 5 hours, 23 nL of compounds dissolved in DMSO, positive and negative controls was transferred to the assay plate by a pintool work station. The plates were incubated at 37 C for 40 hours. The luminescence intensity were measured at 0h, 8h, 16h, 24h, 32h and 40h time points using ViewLux plate reader during compound treatment.
% is set by controls: 0 for no effect and ±100 for the full control effect; potency is the fitted concentration of half-maximal effect.

SMILES	activity change, negative = cytotoxic	Potency
CCOC(=O)CN	-5.22% (inactive)	
CCCCCCCCC(C)=O	-1.11% (inactive)	
CO[Si](CCC1CCC2OC2C1)(OC)OC (stereo not given)	-0.713% (inactive)	
ClC/C=C\CCl	-2.1% (inactive)	
CCO[Si](CCCSSSSCCC[Si](OCC)(OCC)OCC)(OCC)OCC	-3.69% (inactive)	
C#CC(O)CCC (stereo not given)	-1.55% (inactive)	
S=P(N1CC1)(N1CC1)N1CC1	4.47% (inactive)	
CCOC(/C=C(\C)CCC=C(C)C)OCC	-2.15% (inactive)	
CC(C)N=C(N)/N=C(\N)Nc1ccc(Cl)cc1	-5.69% [at 35.3 µM] (inactive)	
CCC(=O)CC(C)CC (stereo not given)	-5.05% [at 0.29 µM] (inactive)	
CC(C)=C1CC[C@@H](C)CC1=O	0.187% (inactive)	
CCOC(OCC)C(=O)c1ccccc1	-1.27% (inactive)	
O=C1c2c(O)ccc(O)c2C(=O)c2c(NCCNCCO)ccc(NCCNCCO)c21		7.56 µM (active)
C[Si](C)O[Si](C)C	4.56% (inactive)	
CCCCCCCCCCCCCOP(=O)(O)O	-0.146% (inactive)	
CCCCCCCC/C=C\CCCCCCCC(=O)OCCOC(=O)CCCCCCC/C=C\CCCCCCCC	-10.7% (inactive)	
CCCCCCCCCCCCCc1ccccc1	23.2% [at 35.3 µM] (inactive)	
S=C(SSSSSSC(=S)N1CCCCC1)N1CCCCC1	-10.6% [at 15.8 µM] (inactive)	
COc1cc(C(C)C)c2c(c1)S(=O)(=O)N(COc1cc(=O)n3cccc(OCCN4CCCCC4)c3n1)C2=O	-2.06% [at 15.8 µM] (inactive)	
CC(=O)O[C@@H]1C[C@@H]2CC[C@@]1(C)C2(C)C	2.28% (inactive)	

SMILES	activity change, negative = cytotoxic	Potency
CS(C)(=O)=O	20.8% (inactive)	
CC(C)CCOCCC(C)C	22.5% (inactive)	
C=C1C(C)(C)[C@@]2(Cl)C(Cl)[C@]1(Cl)C(Cl)(Cl)C2(Cl)Cl (stereo not given in full)	-24.5% (inactive)	
CCN(CC)c1cccc(C)c1	-1.66% (inactive)	
CCCC(=O)OCC(COC(=O)CCC)OC(=O)CCC	-1.85% (inactive)	
O=C1NCN(c2ccccc2)C12CCN(CCCC(c1ccc(F)cc1)c1ccc(F)cc1)CC2		6.74 µM (active)
CC(=O)c1ccccc1N	-1.36% (inactive)	
CC(C)(C)CC(C)(C)c1ccccc1O	2.92% (inactive)	
CCO[Si](C)(C)OCC	-0.428% (inactive)	
C[C@]12CC[C@H]3C(=CCc4cc(O)ccc43)[C@@H]1CCC2=O	-11.6% (inactive)	
CC1=CP(=O)(c2ccccc2)CC1 (stereo not given)	-5.75% (inactive)	
CCOC(=O)COc1ccc(C)cc1	2.07% (inactive)	
COCC(=O)O[C@]1(CCN(C)CCCc2nc3ccccc3[nH]2)CCc2cc(F)ccc2[C@@H]1C(C)C		10.7 µM (active)
CCOCOCC	-9.19% (inactive)	
COc1cccc(O)c1	-1.21% (inactive)	
O=C1Nc2ccc(Cl)cc2[C@@](C#CC2CC2)(C(F)(F)F)O1	-21.1% [at 35.3 µM] (inactive)	
Cc1cncc(C)c1	-8.19% (inactive)	
NC(=O)c1ccccc1N	-0.886% (inactive)	
O=C=NCc1cccc(CN=C=O)c1	0.58% [at 15.8 µM] (inactive)	
CC[N+](CC)(CC)Cc1ccccc1	3.52% (inactive)	
